Publication PMC8384837, “Expanding the binding specificity for RNA recognition by a PUF domain”

The sequences below were run against PUM1 PUF domain R5-GKR (Homo sapiens, UniProt Q14671 828-1176, C1007G;R1008K;Q1011R) (assay: yeast three-hybrid, YBZ-1, SC-Leu-His + 0.5 mM 3-AT, 4 days). Conditions: tags: N-Gal4 AD-HA kept; label: inside an RPR1-promoter hybrid RNA with tandem MS2 sites; ssRNA.
How it was run: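 The interaction score is the log change in how often each variant appears, from input to selection. Frequencies came from PCR-amplified, Illumina-sequenced repeat regions of Pumilio-1 PUF domain libraries grown in strain YBZ-1 (LexA–MS2 coat fusion, HIS3 reporter) alongside matching RNA elements. Input plates were SC-Leu and selection plates were SC-Leu-His + 0.5 mM 3-AT, each for four days, and the log2 calculation used a pseudocount of 1 where a variant was absent.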

Sequence	binding signal
GGCUAGAACUAGUGGAUCCCCCGGCGCCCGGCGGCUCGAGCCCGGGUAAGUGUAAAUAGUCUGCAUGCCGCCGGGCGCCAUGCCUGCAGGUCGACUCUAGAAAACAUG	1.48 log2 enrichment (interaction score)
GGCUAGAACUAGUGGAUCCCCCGGCGCCCGGCGGCUCGAGCCCGGGUAAGUGUCAAUAGUCUGCAUGCCGCCGGGCGCCAUGCCUGCAGGUCGACUCUAGAAAACAUG	6.15 log2 enrichment (interaction score)
GGCUAGAACUAGUGGAUCCCCCGGCGCCCGGCGGCUCGAGCCCGGGUAAGUGUUAAUAGUCUGCAUGCCGCCGGGCGCCAUGCCUGCAGGUCGACUCUAGAAAACAUG	2.96 log2 enrichment (interaction score)
